# Source: PMC7862700, “An all-to-all approach to the identification of sequence-specific readers for epigenetic DNA modifications on cytosine”
# Key:
# Experiment in all cases: DAPPL (digital affinity profiling via proximity ligation, sequencing); 10 mM Tris-HCl pH 7.5, 50 mM NaCl, 1 mM DTT, 4% glycerol, room temperature, 30 min; GST-TFs on glutathione beads, 16-mer random dsDNA library, 0.1% formaldehyde crosslink after washing; high values mean tight binding
# Settings in all cases: protein: recombinant; tags: N-terminal GST; dsDNA, one strand shown
# [1] = biological target: T1, FLI1 (Homo sapiens, UniProt Q01543 1-452)
# T1 sequence: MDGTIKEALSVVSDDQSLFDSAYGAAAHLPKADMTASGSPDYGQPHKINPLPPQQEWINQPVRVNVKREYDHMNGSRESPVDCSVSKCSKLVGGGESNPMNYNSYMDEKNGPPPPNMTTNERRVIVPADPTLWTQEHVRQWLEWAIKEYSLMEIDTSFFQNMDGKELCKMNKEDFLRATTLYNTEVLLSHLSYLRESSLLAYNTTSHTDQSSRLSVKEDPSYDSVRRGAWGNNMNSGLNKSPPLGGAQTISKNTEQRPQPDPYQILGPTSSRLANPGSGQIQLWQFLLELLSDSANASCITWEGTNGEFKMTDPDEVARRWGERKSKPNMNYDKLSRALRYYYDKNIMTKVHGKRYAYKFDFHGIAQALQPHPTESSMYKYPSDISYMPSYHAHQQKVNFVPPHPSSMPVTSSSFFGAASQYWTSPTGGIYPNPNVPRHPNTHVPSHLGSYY
# Method in brief: (§1)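 Yeast served to express human transcription factors as GST fusions, which were then captured on glutathione beads and labelled with DNA barcodes. Pooled with a tag-only sample, they were incubated with 200 nmole of a 16-mer random double-stranded DNA library for 30 min at room temperature in Tris/NaCl/DTT/glycerol buffer, washed, crosslinked with 0.1% formaldehyde, ligated by proximity, amplified by PCR and sequenced. Dividing each hexamer's read frequency for a factor by its frequency for the tag-only sample gives the binding signal.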
# [2] = biological target: T2, GABPA (Homo sapiens, UniProt Q06546 1-454)
# T2 sequence: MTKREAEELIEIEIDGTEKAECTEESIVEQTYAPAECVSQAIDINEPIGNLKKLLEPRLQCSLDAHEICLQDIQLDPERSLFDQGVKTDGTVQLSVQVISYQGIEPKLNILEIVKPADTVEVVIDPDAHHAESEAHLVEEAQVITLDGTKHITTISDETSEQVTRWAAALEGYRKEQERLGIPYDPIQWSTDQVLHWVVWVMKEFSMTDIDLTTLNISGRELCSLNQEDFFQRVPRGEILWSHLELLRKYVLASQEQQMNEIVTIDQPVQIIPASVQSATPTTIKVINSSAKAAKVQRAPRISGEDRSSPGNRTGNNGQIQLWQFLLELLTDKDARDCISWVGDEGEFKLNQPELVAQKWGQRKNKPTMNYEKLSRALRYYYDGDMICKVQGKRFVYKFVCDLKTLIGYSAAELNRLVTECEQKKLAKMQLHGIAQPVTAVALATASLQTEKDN
# Method in brief: as §1
# [3] = biological target: T3, ERG (Homo sapiens, UniProt P11308 1-479)
# T3 sequence: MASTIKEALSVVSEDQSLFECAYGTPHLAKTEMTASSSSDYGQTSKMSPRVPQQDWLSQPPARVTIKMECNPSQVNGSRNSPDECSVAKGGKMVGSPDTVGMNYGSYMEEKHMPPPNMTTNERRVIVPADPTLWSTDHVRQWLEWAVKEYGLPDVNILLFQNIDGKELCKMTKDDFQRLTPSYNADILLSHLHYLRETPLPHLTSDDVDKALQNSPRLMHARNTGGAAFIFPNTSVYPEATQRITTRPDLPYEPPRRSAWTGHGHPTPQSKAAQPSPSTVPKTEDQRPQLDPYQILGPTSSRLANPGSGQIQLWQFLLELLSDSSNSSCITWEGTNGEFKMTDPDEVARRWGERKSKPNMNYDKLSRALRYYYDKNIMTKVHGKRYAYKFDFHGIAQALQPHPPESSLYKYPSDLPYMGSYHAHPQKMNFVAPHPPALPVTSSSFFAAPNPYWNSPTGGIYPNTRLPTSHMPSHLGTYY
# Method in brief: as §1
# [4] = biological target: ELF1 (Homo sapiens, UniProt P32519 1-619)
# Chain of ELF1 (P32519 whole entry): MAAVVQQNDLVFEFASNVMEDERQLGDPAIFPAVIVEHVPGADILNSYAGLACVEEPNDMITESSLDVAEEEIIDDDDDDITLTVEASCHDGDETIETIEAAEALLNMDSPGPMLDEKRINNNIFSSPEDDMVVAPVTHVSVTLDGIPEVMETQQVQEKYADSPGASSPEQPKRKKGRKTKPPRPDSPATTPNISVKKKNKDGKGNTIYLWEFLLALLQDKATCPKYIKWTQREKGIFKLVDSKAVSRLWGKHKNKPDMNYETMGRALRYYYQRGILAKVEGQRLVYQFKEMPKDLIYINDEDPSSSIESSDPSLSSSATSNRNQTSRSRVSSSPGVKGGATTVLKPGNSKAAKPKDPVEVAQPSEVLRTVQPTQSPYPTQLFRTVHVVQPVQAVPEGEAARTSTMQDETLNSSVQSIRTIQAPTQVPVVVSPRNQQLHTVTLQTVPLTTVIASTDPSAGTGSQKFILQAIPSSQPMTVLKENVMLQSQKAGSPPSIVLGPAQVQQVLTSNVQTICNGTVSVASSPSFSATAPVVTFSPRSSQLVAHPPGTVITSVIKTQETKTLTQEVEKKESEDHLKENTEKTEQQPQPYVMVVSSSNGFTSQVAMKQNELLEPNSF
# Method in brief: as §1
# [5] = biological target: T4, EHF (Homo sapiens, UniProt Q9NZC4 1-300)
# T4 sequence: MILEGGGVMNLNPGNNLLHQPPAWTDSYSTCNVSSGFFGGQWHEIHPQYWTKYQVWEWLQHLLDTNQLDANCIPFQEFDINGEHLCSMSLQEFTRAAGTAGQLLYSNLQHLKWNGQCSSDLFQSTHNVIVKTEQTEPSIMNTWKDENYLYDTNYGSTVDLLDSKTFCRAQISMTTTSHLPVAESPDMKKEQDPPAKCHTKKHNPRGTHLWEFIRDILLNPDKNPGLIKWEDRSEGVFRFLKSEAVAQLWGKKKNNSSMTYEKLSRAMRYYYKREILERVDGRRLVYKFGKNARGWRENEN
# Method in brief: as §1
# [6] = biological target: SPIB (Homo sapiens, UniProt Q01892 1-262)
# Chain of SPIB (Q01892 whole entry): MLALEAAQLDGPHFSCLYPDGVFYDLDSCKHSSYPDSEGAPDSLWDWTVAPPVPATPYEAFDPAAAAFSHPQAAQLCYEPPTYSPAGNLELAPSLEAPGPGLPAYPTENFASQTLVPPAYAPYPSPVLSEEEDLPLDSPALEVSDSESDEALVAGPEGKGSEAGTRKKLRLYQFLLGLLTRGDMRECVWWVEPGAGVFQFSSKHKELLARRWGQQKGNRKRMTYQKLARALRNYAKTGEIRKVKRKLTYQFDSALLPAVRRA
# Method in brief: as §1
# [7] = biological target: T5, ELK3 (Homo sapiens, UniProt P41970 1-407)
# T5 sequence: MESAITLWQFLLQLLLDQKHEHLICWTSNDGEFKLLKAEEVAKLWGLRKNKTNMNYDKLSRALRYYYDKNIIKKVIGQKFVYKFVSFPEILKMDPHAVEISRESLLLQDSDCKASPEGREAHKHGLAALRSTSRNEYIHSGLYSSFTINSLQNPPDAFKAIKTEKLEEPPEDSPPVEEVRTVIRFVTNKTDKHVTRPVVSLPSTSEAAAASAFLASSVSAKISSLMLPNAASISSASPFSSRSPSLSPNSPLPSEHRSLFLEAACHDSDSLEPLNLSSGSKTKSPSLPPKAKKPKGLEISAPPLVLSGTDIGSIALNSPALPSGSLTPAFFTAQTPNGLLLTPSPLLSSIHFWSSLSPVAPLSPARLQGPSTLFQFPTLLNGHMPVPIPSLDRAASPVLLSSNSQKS
# Method in brief: as §1
# [8] = biological target: T6, SPIC (Homo sapiens, UniProt Q8N5J4 1-248)
# T6 sequence: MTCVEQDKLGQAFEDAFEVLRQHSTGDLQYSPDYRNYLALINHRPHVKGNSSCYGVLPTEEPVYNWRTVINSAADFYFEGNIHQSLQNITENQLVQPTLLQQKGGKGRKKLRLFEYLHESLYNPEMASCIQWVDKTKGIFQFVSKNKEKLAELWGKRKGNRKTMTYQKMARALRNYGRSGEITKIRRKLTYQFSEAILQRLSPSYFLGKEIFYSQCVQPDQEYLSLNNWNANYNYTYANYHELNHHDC
# Method in brief: as §1
# [9] = biological target: ELF4 (Homo sapiens, UniProt Q99607 1-663)
# Chain of ELF4 (Q99607 whole entry): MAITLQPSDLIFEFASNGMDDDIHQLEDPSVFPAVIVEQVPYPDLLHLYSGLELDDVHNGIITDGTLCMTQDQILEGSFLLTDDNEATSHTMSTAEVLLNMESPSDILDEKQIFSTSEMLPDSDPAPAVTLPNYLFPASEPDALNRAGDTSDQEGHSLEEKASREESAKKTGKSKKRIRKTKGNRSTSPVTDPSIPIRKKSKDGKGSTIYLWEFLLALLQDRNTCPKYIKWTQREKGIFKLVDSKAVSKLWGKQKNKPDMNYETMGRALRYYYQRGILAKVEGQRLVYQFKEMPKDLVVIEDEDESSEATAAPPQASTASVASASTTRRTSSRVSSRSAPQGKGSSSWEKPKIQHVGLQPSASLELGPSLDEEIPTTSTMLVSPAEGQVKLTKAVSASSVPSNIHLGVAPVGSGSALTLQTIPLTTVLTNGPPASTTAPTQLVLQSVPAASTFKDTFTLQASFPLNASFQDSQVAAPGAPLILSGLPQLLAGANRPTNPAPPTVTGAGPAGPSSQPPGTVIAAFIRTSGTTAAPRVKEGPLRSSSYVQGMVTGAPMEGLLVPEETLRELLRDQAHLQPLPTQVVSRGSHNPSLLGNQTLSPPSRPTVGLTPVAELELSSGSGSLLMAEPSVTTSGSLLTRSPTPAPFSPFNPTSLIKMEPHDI
# Method in brief: as §1
# [10] = biological target: T7, ELK4 (Homo sapiens, UniProt P28324-2 1-405)
# T7 sequence: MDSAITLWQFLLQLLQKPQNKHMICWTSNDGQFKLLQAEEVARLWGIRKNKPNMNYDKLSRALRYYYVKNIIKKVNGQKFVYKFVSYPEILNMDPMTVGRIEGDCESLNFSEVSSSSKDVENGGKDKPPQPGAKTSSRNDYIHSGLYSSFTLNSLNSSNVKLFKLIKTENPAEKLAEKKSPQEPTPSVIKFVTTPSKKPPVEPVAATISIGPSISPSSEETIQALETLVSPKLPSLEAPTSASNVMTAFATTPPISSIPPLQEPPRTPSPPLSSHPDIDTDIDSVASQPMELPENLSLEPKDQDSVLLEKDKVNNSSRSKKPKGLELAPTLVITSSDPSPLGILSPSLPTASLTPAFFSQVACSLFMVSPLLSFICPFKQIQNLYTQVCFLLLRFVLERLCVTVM
# Method in brief: as §1
# [11] = biological target: T8, ETV2 (Homo sapiens, UniProt O00321 1-342)
# T8 sequence: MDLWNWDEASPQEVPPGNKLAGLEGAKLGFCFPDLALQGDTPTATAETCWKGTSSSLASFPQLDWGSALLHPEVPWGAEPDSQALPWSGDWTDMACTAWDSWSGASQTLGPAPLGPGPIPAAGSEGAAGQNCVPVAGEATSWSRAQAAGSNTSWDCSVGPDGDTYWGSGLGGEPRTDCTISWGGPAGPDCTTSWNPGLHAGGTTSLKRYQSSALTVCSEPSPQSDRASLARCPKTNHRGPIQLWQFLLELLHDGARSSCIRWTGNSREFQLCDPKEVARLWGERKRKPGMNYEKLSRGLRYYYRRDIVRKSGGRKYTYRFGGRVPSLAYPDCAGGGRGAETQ
# Method in brief: as §1
# [12] = biological target: T9, ELF3 (Homo sapiens, UniProt P78545 1-371)
# T9 sequence: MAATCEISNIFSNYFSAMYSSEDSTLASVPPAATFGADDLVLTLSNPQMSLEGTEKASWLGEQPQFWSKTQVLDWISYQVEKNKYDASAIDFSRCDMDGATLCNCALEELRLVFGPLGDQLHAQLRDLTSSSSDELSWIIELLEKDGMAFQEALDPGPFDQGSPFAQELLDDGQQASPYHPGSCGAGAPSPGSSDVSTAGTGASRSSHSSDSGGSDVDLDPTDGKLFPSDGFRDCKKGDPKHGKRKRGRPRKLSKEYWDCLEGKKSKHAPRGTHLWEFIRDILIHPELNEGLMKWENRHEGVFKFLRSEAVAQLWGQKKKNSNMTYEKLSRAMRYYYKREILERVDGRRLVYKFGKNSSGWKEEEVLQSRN
# Method in brief: as §1
# [13] = biological target: T10, ERF (Homo sapiens, UniProt P50548 1-548)
# T10 sequence: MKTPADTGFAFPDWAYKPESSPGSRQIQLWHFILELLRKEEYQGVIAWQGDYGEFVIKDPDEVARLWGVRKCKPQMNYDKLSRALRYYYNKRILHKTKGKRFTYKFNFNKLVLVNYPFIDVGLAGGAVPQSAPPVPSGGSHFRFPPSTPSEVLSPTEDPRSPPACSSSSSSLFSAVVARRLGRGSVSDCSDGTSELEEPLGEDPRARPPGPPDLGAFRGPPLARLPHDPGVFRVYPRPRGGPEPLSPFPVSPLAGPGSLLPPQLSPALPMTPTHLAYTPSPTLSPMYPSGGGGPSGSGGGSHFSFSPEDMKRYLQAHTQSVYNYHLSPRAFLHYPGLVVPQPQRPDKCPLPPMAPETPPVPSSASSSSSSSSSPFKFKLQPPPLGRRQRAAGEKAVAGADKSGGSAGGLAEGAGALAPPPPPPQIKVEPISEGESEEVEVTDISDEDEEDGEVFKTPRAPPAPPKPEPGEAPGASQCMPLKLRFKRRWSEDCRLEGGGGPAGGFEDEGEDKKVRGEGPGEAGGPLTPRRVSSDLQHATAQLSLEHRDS
# Method in brief: as §1
# [14] = biological target: T11, ETV3L (Homo sapiens, UniProt Q6ZN32 1-361)
# T11 sequence: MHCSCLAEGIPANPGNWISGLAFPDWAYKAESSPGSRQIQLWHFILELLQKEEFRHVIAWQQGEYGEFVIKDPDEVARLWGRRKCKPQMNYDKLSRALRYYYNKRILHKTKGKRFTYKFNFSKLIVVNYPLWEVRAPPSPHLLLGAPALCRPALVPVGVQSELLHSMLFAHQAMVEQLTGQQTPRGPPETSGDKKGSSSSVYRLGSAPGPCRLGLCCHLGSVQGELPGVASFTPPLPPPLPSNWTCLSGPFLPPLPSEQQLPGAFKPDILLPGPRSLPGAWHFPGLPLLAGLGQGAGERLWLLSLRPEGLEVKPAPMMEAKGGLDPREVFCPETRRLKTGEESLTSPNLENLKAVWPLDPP
# Method in brief: as §1
# [15] = biological target: T12, ETS2 (Homo sapiens, UniProt P15036 1-469)
# T12 sequence: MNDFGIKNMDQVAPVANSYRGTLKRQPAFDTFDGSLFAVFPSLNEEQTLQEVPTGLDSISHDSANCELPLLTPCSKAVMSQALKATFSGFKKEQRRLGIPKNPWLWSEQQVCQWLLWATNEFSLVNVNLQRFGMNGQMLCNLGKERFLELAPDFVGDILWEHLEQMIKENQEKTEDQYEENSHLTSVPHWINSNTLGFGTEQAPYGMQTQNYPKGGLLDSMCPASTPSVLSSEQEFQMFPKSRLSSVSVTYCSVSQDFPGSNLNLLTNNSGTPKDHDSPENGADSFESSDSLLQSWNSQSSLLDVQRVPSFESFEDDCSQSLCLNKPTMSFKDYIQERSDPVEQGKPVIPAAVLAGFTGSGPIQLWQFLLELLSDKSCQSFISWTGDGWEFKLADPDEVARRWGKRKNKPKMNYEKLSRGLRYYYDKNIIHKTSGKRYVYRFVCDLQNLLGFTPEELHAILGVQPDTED
# Method in brief: as §1
# [16] = biological target: T13, ETV7 (Homo sapiens, UniProt Q9Y603 1-341)
# T13 sequence: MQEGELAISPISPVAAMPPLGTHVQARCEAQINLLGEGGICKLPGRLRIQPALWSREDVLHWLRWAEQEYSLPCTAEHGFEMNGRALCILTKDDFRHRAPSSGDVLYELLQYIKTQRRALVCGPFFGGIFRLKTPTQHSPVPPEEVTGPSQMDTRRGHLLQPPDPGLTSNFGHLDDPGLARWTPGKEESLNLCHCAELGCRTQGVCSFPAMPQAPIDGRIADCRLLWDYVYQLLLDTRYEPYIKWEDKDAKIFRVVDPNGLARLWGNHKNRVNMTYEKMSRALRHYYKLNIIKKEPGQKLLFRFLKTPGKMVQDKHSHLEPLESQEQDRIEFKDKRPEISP
# Method in brief: as §1
# [17] = biological target: ETV6 (Homo sapiens, UniProt P41212 1-452)
# Chain of ETV6 (P41212 whole entry): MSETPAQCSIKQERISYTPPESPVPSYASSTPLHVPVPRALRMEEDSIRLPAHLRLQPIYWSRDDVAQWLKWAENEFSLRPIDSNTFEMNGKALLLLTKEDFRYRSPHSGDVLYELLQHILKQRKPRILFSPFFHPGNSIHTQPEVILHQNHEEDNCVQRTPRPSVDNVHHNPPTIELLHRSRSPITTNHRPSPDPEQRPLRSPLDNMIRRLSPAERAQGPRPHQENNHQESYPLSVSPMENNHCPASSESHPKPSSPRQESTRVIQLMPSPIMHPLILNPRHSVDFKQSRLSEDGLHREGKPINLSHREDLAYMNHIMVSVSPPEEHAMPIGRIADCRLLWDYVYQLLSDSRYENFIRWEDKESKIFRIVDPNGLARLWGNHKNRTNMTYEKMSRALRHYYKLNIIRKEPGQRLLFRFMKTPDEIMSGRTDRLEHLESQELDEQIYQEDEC
# Method in brief: as §1
sequence,measurement,setting,value
CATTGC,binding signal,[1],"1.22 fold enrichment (6-mer frequency, TF over GST control)"
same,binding signal,[2],"1.08 fold enrichment (6-mer frequency, TF over GST control)"
same,binding signal,[3],"1.11 fold enrichment (6-mer frequency, TF over GST control)"
same,binding signal,[4],"1.09 fold enrichment (6-mer frequency, TF over GST control)"
same,binding signal,[5],"1.15 fold enrichment (6-mer frequency, TF over GST control)"
same,binding signal,[6],"1 fold enrichment (6-mer frequency, TF over GST control)"
same,binding signal,[7],"1.15 fold enrichment (6-mer frequency, TF over GST control)"
same,binding signal,[8],"1.16 fold enrichment (6-mer frequency, TF over GST control)"
same,binding signal,[9],"1.11 fold enrichment (6-mer frequency, TF over GST control)"
same,binding signal,[10],"1.04 fold enrichment (6-mer frequency, TF over GST control)"
same,binding signal,[11],"1.3 fold enrichment (6-mer frequency, TF over GST control)"
same,binding signal,[12],"1.04 fold enrichment (6-mer frequency, TF over GST control)"
same,binding signal,[13],"1.11 fold enrichment (6-mer frequency, TF over GST control)"
same,binding signal,[14],"1.08 fold enrichment (6-mer frequency, TF over GST control)"
same,binding signal,[15],"1.17 fold enrichment (6-mer frequency, TF over GST control)"
same,binding signal,[16],"1.14 fold enrichment (6-mer frequency, TF over GST control)"
same,binding signal,[17],"1.09 fold enrichment (6-mer frequency, TF over GST control)"
